The values that follow come from the OligoGym collection.

Holding throughout (test): pooled miR-30 sensor sort-seq; sequence = guide strand
Holding throughout (conditions): shRNA

For assay [1], the target named is DUSP5.
In assay [2] the target is DUSP3.
The target of assay [3] is EAPP.
Assay [4] deals with EBNA1BP2.
In assay [5] the target is ECH1.
Assay [6] has as its target EBP.
Note: reference of the scale not given here.

In assay [1], TATTGCTTCTTGAAAGTGGGAG gave a sensor-assay potency score (higher = more potent) of 0.394. On the same count and under the same terms, the figure for TCCATTTGTAGTGTAGGTGGGT is -0.0708. For TTCAGCACATGGGTGATGCCTA, the sensor-assay potency score (higher = more potent) in assay [2] was -0.601. On the same count and under the same terms, the value for TAGTCTGTCATTGAGCTGGCAG was -0.572.

Consider TAGCGCGCCGACACCGCGCCGC, for which the sensor-assay potency score (higher = more potent) in assay [1] is -0.777.

As for TTCATAAGGTAAGCCATGCAGA, in assay [1], the sensor-assay potency score (higher = more potent) was -0.386. TTGTAGAAGTTGGCATTGGTGT yielded a sensor-assay potency score (higher = more potent) in assay [2] of -0.415.

For the sequence TTCTGCTGAGCTCTGAGACTGT, the sensor-assay potency score (higher = more potent) in assay [1] was -0.115. Take TTGGCGAGGAACTCGCACTTGG: the sensor-assay potency score (higher = more potent) in assay [1] was -0.725. As for TTCCACATCTGTCTCTGCCTTC, the sensor-assay potency score (higher = more potent) in assay [3] was 0.205.

With TAGAAAGTCTCATATCCCCCTT, in assay [1], the sensor-assay potency score (higher = more potent) is -0.306.

As to TAGGCGATAACTAGCGTTGGGG, the sensor-assay potency score (higher = more potent) in assay [2] is -0.821. Turning to TTACATCCACGCAACACTCAGG, the sensor-assay potency score (higher = more potent) in assay [1] was -0.32. In the case of TGTAGCTGACATTTACCACTGG, in assay [1], the sensor-assay potency score (higher = more potent) was 0.536. Still for that read-out and setting: the figure for TTTACATCCACGCAACACTCAG is -1.07. In assay [3], TTTATATCTTAGAACCTCCTCT returned a sensor-assay potency score (higher = more potent) of 0.652. Turning to TTCCCTGACACAGTCAATGAAG, the sensor-assay potency score (higher = more potent) in assay [1] is -1.14. Same read-out and setting: the figure for ATGCATGGTAGGCACTTCCAAG is -1.82; for TTGACGTTGAGCGAGCCGCGCA it is -0.861. In assay [2], TCAATGAAGTCGGCAGCCCTTT displayed a sensor-assay potency score (higher = more potent) of -0.941. In the case of ATTGGTGTTGACGTGCATGAAG, the sensor-assay potency score (higher = more potent) in assay [2] was -1.24. TAGCTGACATTTACCACTGGTT had a sensor-assay potency score (higher = more potent) in assay [1] of -0.934. In assay [4], TTAGTCTGCAGCTTCTGTCGAA yielded a sensor-assay potency score (higher = more potent) of 0.0417. For TCAGCGTCTCTCGAAATCTTGT, in assay [5], the sensor-assay potency score (higher = more potent) is -0.622. Turning to ATGGTTTCCATGCACACTGTGA, the sensor-assay potency score (higher = more potent) in assay [6] is -0.951. Turning to TTCATCTTCTCTCTTGTTCGTT, in assay [4], the sensor-assay potency score (higher = more potent) came out at 0.27. On the same count and under the same terms, the figure for TAGAAACTCATCTCTCGCTGGA is 0.612. In the case of TACTGCTCTGTCTTCATCCTCG, the sensor-assay potency score (higher = more potent) in assay [3] turned out to be 0.413.

TTTTGTGGCCTTGGCATCCAGC showed a sensor-assay potency score (higher = more potent) in assay [6] of -1.25. In assay [5], TTTGTCTGGGAACACCCGGCTG returned a sensor-assay potency score (higher = more potent) of -1.1. Turning to ATCAACAGCTTTCTGGTCCTTG, the sensor-assay potency score (higher = more potent) in assay [4] is -0.301. Regarding TTGTTCATGGCATTCCTCTTGT, the sensor-assay potency score (higher = more potent) in assay [5] turned out to be 0.382.

In assay [4], TATTTGACCCTTTCTTGCCAGG showed a sensor-assay potency score (higher = more potent) of -1.16.

In assay [3], TAGATGATTCACTTTCTCCGGT yielded a sensor-assay potency score (higher = more potent) of 0.266. The sequence ATTAGGTACAAAGTTGTCCAGT displayed a sensor-assay potency score (higher = more potent) in assay [6] of -0.389. AAATCTTGTTGAAGCACTCTAC came in with a sensor-assay potency score (higher = more potent) in assay [5] of 0.264. Sequence TATACCGTCGTTTAGCACTGGG showed a sensor-assay potency score (higher = more potent) in assay [4] of -0.643. Same read-out and setting: the figure for TCATCTTCTCTCTTGTTCGTTT is -0.122; for TTTCTTAATAGCATTCATCATA it is -1.2. In turn, TATATCTTAGAACCTCCTCTTT displayed a sensor-assay potency score (higher = more potent) in assay [3] of -0.803. In turn, TTGGTCTCCAAGCAGGTCTTCG displayed a sensor-assay potency score (higher = more potent) in assay [6] of -0.868. Take AAGGCTAATACTGAGTCCCGGG: the sensor-assay potency score (higher = more potent) in assay [5] was 0.193. Sequence TACATCATCATAGCTCTCCCGA yielded a sensor-assay potency score (higher = more potent) in assay [4] of -0.31.

Consider TCGAGTGATGATGTCACGGAGG, for which, in assay [5], the sensor-assay potency score (higher = more potent) is -1.15. TTCATTACAAACATTGCTCTAT came in with a sensor-assay potency score (higher = more potent) in assay [3] of 0.525. In assay [6], TTCGTAGTAGAGAACGAACCAG gave a sensor-assay potency score (higher = more potent) of -0.577. In assay [5], TAAACTGGGAAACTGGGTCAGA returned a sensor-assay potency score (higher = more potent) of -0.506. TCATCGTAGTACCTTGTCGGAG: in assay [3], the sensor-assay potency score (higher = more potent) is -1.04. In turn, TATCGAGTGATGATGTCACGGA showed a sensor-assay potency score (higher = more potent) in assay [5] of -0.0973.

In assay [5], TTCTGCGCAGACGTCACACGAA yielded a sensor-assay potency score (higher = more potent) of -0.688. The sequence TCGTAGTAGAGAACGAACCAGC displayed a sensor-assay potency score (higher = more potent) in assay [6] of -1.05.

ACAAGCTGTAGAATGAAGCGGA gave a sensor-assay potency score (higher = more potent) in assay [6] of 0.326.

Sequence ATAGAAACTCATCTCTCGCTGG came in with a sensor-assay potency score (higher = more potent) in assay [4] of 0.115. TTCTCTTGTATCTGTGTTCTAA showed a sensor-assay potency score (higher = more potent) in assay [6] of -0.119. Still for that read-out and setting: the figure for TTGTCCAGTCTTAGGTGCTGAG is -1.23. Regarding TTGTTCTCAGTCGTGGCCTGGA, the sensor-assay potency score (higher = more potent) in assay [5] was -0.493. On the same count and under the same terms, the figure for TTGTCTGGGAACACCCGGCTGA is 0.142.

As for ATGAAGACAAAGTAAAACCAGA, in assay [6], the sensor-assay potency score (higher = more potent) was -0.723. The same measure, in the same setting: the figure for TAAAACCAGAAGTAGAGAGGGT is 0.087. With TAGTCTGCAGCTTCTGTCGAAT, in assay [4], the sensor-assay potency score (higher = more potent) is -0.943.
